Experimental data published in PubChem BioAssay (NCATS).
Inconclusive results are not listed. A call without a number means that no potency is given here. Active and inactive are the calls of the source. Calls come from the whole dose curve.

tested on: not listed separately; test: Natriuretic polypeptide receptor (hNpr1) antagonism - Pilot counterscreen GloSensor control cell line (AID 1347045); settings: HEK293 cGMP GloSensor cells, SNP-stimulated luminescence, 20 min; series mostly up to 38.3 µM
Summary of the method: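 Cells were first seeded and incubated overnight at 37C, then loaded with 2% GloSensor substrate for 2 h. Compounds were added for 30 min at room temperature, followed by a baseline read, 50 uM SNP and a final read after 20 min.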

SMILES	Potency
NC(N)=NOCC[C@H](N)C(=O)O	inactive
C[C@@H]1[C@@H]2Cc3ccc(O)cc3[C@@]1(C)CCN2CC1CC1	inactive
NC(Cc1ccc(N(CCCl)CCCl)cc1)C(=O)O (stereo unspecified)	inactive
C=CCN1CC[C@]23c4c5ccc(O)c4O[C@H]2/C(=N/NC(=O)c2ccccc2)CC[C@@]3(O)[C@H]1C5	inactive
CC12NC(Cc3ccccc31)c1ccccc12 (stereo unspecified)	inactive
COc1ccc2c(c1)c(CCN1CCOCC1)c(C)n2C(=O)c1cccc(Cl)c1Cl	inactive
C[N+]1(C)CCN(c2ccccc2)CC1	inactive
C[N+]1(C)C2CCC1CC(OC(=O)c1c[nH]c3ccccc13)C2 (stereo unspecified)	inactive
C=CCN1CC[C@]23c4c5ccc(O)c4O[C@@H]2/C(=N/N=C2\CC[C@@]4(O)C6Cc7ccc(O)c8c7[C@@]4(CCN6CC=C)[C@@H]2O8)CC[C@@]3(O)C1C5	inactive

target: Atrial natriuretic peptide receptor 1 (Homo sapiens) (UniProt P16066); test: Natriuretic polypeptide receptor (hNpr1) antagonism - Pilot screen (AID 1347049); settings: hNpr1 cells, antagonist mode cGMP read-out; series mostly up to 57.5 µM;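 note: HEK293 cells with hNpr1 and GloSensor cGMP luciferase stimulated by 0.1 nM hNppA; agonist-evoked cGMP luminescence read 20 min after hNppA addition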
Sequence (P16066 whole entry, looked up): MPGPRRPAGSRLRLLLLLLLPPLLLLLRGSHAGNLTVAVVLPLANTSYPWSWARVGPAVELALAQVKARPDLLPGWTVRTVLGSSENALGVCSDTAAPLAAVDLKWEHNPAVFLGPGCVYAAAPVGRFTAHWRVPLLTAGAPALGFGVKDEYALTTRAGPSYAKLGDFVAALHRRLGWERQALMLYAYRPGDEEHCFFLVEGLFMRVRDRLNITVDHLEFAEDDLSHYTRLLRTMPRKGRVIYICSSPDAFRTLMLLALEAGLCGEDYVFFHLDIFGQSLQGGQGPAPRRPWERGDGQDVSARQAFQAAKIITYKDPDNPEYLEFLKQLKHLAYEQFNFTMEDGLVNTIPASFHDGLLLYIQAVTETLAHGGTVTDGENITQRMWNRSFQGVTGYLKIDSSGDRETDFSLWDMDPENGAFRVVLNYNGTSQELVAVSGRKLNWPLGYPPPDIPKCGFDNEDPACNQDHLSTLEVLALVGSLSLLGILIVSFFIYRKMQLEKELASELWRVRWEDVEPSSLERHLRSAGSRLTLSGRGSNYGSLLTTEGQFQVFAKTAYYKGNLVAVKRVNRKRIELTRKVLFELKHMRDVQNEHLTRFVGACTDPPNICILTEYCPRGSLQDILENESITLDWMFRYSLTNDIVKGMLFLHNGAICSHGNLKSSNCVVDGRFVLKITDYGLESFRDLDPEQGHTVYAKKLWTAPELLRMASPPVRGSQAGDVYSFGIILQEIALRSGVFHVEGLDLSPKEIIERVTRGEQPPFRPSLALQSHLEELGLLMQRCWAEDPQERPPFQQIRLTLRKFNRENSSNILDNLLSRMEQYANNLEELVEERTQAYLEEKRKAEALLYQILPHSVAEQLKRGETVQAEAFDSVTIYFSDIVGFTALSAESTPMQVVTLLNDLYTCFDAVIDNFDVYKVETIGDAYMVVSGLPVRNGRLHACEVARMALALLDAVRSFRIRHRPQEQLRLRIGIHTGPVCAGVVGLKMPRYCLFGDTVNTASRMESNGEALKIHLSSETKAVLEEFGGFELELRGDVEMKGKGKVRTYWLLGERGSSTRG
Summary of the method: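 Receptor antagonism read as cGMP-dependent luminescence in hNpr1/pGS-40F HEK293 cells: pre-read after 30 min compound exposure, post-read 20 min after hNppA agonist at 0.1 nM final, all at room temperature, protected from light; A-71915 titration as control.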

SMILES	Potency
NC(N)=NOCC[C@H](N)C(=O)O	inactive
C[C@@H]1[C@@H]2Cc3ccc(O)cc3[C@@]1(C)CCN2CC1CC1	inactive
NC(Cc1ccc(N(CCCl)CCCl)cc1)C(=O)O (stereo unspecified)	inactive
C=CCN1CC[C@]23c4c5ccc(O)c4O[C@H]2/C(=N/NC(=O)c2ccccc2)CC[C@@]3(O)[C@H]1C5	inactive
CC12NC(Cc3ccccc31)c1ccccc12 (stereo unspecified)	inactive
COc1ccc2c(c1)c(CCN1CCOCC1)c(C)n2C(=O)c1cccc(Cl)c1Cl	inactive
C[N+]1(C)CCN(c2ccccc2)CC1	inactive
C[N+]1(C)C2CCC1CC(OC(=O)c1c[nH]c3ccccc13)C2 (stereo unspecified)	inactive
C=CCN1CC[C@]23c4c5ccc(O)c4O[C@@H]2/C(=N/N=C2\CC[C@@]4(O)C6Cc7ccc(O)c8c7[C@@]4(CCN6CC=C)[C@@H]2O8)CC[C@@]3(O)C1C5	inactive

target: Atrial natriuretic peptide receptor 2 (Homo sapiens) (UniProt P20594); test: Natriuretic polypeptide receptor (hNpr2) antagonism - Pilot subtype selectivity assay (AID 1347050); settings: NPR2-expressing cells, cGMP antagonist-mode read-out; series mostly up to 38.3 µM
Sequence (P20594 whole entry, looked up): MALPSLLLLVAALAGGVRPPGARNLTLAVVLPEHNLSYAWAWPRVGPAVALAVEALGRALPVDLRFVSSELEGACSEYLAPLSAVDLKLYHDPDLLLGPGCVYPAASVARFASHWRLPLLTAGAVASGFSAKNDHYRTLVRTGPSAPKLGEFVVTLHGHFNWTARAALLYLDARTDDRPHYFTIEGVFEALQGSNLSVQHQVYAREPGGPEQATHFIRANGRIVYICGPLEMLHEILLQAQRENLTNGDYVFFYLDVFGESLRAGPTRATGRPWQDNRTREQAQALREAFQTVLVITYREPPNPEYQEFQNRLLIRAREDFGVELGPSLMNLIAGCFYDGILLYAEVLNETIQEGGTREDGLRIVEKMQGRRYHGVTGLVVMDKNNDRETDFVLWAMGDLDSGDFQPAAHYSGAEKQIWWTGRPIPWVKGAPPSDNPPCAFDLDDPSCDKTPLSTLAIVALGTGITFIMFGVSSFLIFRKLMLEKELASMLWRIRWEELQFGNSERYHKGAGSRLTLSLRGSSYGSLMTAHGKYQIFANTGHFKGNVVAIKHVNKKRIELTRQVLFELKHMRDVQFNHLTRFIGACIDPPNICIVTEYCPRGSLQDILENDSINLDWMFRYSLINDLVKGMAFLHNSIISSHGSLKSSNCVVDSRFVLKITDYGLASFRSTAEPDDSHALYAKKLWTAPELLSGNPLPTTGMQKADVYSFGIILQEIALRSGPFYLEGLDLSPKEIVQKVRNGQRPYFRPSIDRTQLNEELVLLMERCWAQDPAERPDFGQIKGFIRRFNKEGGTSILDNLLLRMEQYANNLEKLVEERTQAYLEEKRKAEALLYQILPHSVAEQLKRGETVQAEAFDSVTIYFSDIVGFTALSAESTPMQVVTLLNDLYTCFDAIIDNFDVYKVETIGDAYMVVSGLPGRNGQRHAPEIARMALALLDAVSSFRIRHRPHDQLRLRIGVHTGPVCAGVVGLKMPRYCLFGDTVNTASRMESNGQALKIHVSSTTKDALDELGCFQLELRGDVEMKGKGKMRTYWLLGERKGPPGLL
Summary of the method: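 Antagonist mode: compounds (LOPAC1280, seven 1:5 dilutions) added 30 min before 1 nM hNppC stimulation of hNpr2-HEK293 cGMP-sensor cells; luminescence read before and 20 min after agonist at ambient temperature.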

SMILES	Potency
NC(N)=NOCC[C@H](N)C(=O)O	inactive
C[C@@H]1[C@@H]2Cc3ccc(O)cc3[C@@]1(C)CCN2CC1CC1	inactive
NC(Cc1ccc(N(CCCl)CCCl)cc1)C(=O)O (stereo unspecified)	inactive
C=CCN1CC[C@]23c4c5ccc(O)c4O[C@H]2/C(=N/NC(=O)c2ccccc2)CC[C@@]3(O)[C@H]1C5	inactive
CC12NC(Cc3ccccc31)c1ccccc12 (stereo unspecified)	inactive
COc1ccc2c(c1)c(CCN1CCOCC1)c(C)n2C(=O)c1cccc(Cl)c1Cl	inactive
C[N+]1(C)CCN(c2ccccc2)CC1	inactive
C[N+]1(C)C2CCC1CC(OC(=O)c1c[nH]c3ccccc13)C2 (stereo unspecified)	inactive
